Measured values: paper PMC9911399, “Two distinct binding modes provide the RNA-binding protein RbFox with extraordinary sequence specificity”
Numbering of substitutions follows the chain as printed; changes in the protein carry UniProt numbers. Whole data set: some 16,000 sequences, median “ka relative to ugcaugu” near 0.0091, cut for the highest 2% near 0.032. This excerpt belongs to a sample that is enriched for the highest values.

T1: RBFOX1 RRM (Homo sapiens, UniProt Q9NWB1 109-208)
T1 sequence: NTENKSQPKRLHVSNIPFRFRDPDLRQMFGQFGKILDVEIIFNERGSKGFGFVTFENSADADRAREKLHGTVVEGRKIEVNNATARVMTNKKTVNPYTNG

B1: AACGACU (DNA:RNA)
RNA: GGGAGACCGGAAUUCAGAUUGUCCAACGACUUUAAAUCCCGUCGUAGCCACCA
DNA 1: CAATCTGAATTCCGGTCTCCC
DNA 2: TGGTGGCTACGACGGGATT
B2: AUAAAAA (DNA:RNA)
RNA: B1 RNA with A26U, C27A, G28A, C30A, U31A
DNA 1: CAATCTGAATTCCGGTCTCCC
DNA 2: TGGTGGCTACGACGGGATT
B3: UUAUCUG (DNA:RNA)
RNA: GGGAGACCGGAAUUCAGAUUGUCCUUAUCUGUUAAAUCCCGUCGUAGCCACCA
DNA 1: CAATCTGAATTCCGGTCTCCC
DNA 2: TGGTGGCTACGACGGGATT
B4: AAGCACC (DNA:RNA)
RNA: B1 RNA with C27G, G28C, U31C
DNA 1: CAATCTGAATTCCGGTCTCCC
DNA 2: TGGTGGCTACGACGGGATT
B5: AAGCCCG (DNA:RNA)
RNA: B1 RNA with C27G, G28C, A29C, U31G
DNA 1: CAATCTGAATTCCGGTCTCCC
DNA 2: TGGTGGCTACGACGGGATT
B6: AAGCACG (DNA:RNA)
RNA: B1 RNA with C27G, G28C, U31G
DNA 1: CAATCTGAATTCCGGTCTCCC
DNA 2: TGGTGGCTACGACGGGATT
B7: AAAACAC (DNA:RNA)
RNA: B1 RNA with C27A, G28A, A29C, C30A, U31C
DNA 1: CAATCTGAATTCCGGTCTCCC
DNA 2: TGGTGGCTACGACGGGATT
B8: CAUCUUU (DNA:RNA)
RNA: B1 RNA with A25C, C27U, G28C, A29U, C30U
DNA 1: CAATCTGAATTCCGGTCTCCC
DNA 2: TGGTGGCTACGACGGGATT
B9: CUGUGCC (DNA:RNA)
RNA: B3 RNA with U25C, A27G, C29G, U30C, G31C
DNA 1: CAATCTGAATTCCGGTCTCCC
DNA 2: TGGTGGCTACGACGGGATT
B10: UGCCUGU (DNA:RNA)
RNA: B1 RNA with A25U, A26G, G28C, A29U, C30G
DNA 1: CAATCTGAATTCCGGTCTCCC
DNA 2: TGGTGGCTACGACGGGATT
B11: UGCUGUU (DNA:RNA)
RNA: B3 RNA with U26G, A27C, C29G, G31U
DNA 1: CAATCTGAATTCCGGTCTCCC
DNA 2: TGGTGGCTACGACGGGATT
B12: UGCCGGU (DNA:RNA)
RNA: B1 RNA with A25U, A26G, G28C, A29G, C30G
DNA 1: CAATCTGAATTCCGGTCTCCC
DNA 2: TGGTGGCTACGACGGGATT
B13: UGCCCUG (DNA:RNA)
RNA: B3 RNA with U26G, A27C, U28C
DNA 1: CAATCTGAATTCCGGTCTCCC
DNA 2: TGGTGGCTACGACGGGATT
B14: CUGCCUG (DNA:RNA)
RNA: B3 RNA with U25C, A27G, U28C
DNA 1: CAATCTGAATTCCGGTCTCCC
DNA 2: TGGTGGCTACGACGGGATT
B15: CGUUCGA (DNA:RNA)
RNA: B3 RNA with U25C, U26G, A27U, U30G, G31A
DNA 1: CAATCTGAATTCCGGTCTCCC
DNA 2: TGGTGGCTACGACGGGATT
B16: AUUUAUA (DNA:RNA)
RNA: B3 RNA with U25A, A27U, C29A, G31A
DNA 1: CAATCTGAATTCCGGTCTCCC
DNA 2: TGGTGGCTACGACGGGATT
B17: AGUACGU (DNA:RNA)
RNA: B1 RNA with A26G, C27U, G28A, A29C, C30G
DNA 1: CAATCTGAATTCCGGTCTCCC
DNA 2: TGGTGGCTACGACGGGATT
B18: GUUGUCC (DNA:RNA)
RNA: B1 RNA with A25G, A26U, C27U, A29U, U31C
DNA 1: CAATCTGAATTCCGGTCTCCC
DNA 2: TGGTGGCTACGACGGGATT
B19: UGGCACU (DNA:RNA)
RNA: B1 RNA with A25U, A26G, C27G, G28C
DNA 1: CAATCTGAATTCCGGTCTCCC
DNA 2: TGGTGGCTACGACGGGATT
B20: UGGCAGU (DNA:RNA)
RNA: B1 RNA with A25U, A26G, C27G, G28C, C30G
DNA 1: CAATCTGAATTCCGGTCTCCC
DNA 2: TGGTGGCTACGACGGGATT
B21: UGGGCAC (DNA:RNA)
RNA: B3 RNA with U26G, A27G, U28G, U30A, G31C
DNA 1: CAATCTGAATTCCGGTCTCCC
DNA 2: TGGTGGCTACGACGGGATT
B22: UGGGCAG (DNA:RNA)
RNA: B3 RNA with U26G, A27G, U28G, U30A
DNA 1: CAATCTGAATTCCGGTCTCCC
DNA 2: TGGTGGCTACGACGGGATT
B23: CUGGCAC (DNA:RNA)
RNA: B3 RNA with U25C, A27G, U28G, U30A, G31C
DNA 1: CAATCTGAATTCCGGTCTCCC
DNA 2: TGGTGGCTACGACGGGATT
B24: CUGGCAG (DNA:RNA)
RNA: B3 RNA with U25C, A27G, U28G, U30A
DNA 1: CAATCTGAATTCCGGTCTCCC
DNA 2: TGGTGGCTACGACGGGATT

Target: T1, RBFOX1 RRM
Experiment: EMSA; HiTS-Eq, 1 nM pool, 10 min; buffer printed only for the single-RNA assays: 10 mM Tris pH 7.5, 150 mM NaCl, 3.4 mM EDTA, 0.001% NP-40, 30 C
Conditions: tags: His6 N-terminal (pET28a); label: 5' 32P
Outline: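 Relative association constants, normalised to the cognate motif, were derived by comparing read counts of each RNA species with those of the control reaction. The RNA sequenced was the free fraction, separated by 8% native PAGE after a 10 min equilibration in 50 µL of 1 nM 5′-radiolabelled RNA (7 randomized nucleotides) with increasing concentrations of purified wild-type or mutant RbFox RRM.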

| Binder | binding signal |
| --- | --- |
| B1 | 0.00509 KA relative to UGCAUGU |
| B2 | 0.00125 KA relative to UGCAUGU |
| B3 | 0.0132 KA relative to UGCAUGU |
| B4 | 0.00479 KA relative to UGCAUGU |
| B5 | 0.00982 KA relative to UGCAUGU |
| B6 | 0.0333 KA relative to UGCAUGU |
| B7 | 0.00144 KA relative to UGCAUGU |
| B8 | 0.00311 KA relative to UGCAUGU |
| B9 | 0.0119 KA relative to UGCAUGU |
| B10 | 0.0501 KA relative to UGCAUGU |
| B11 | 0.0254 KA relative to UGCAUGU |
| B12 | 0.0131 KA relative to UGCAUGU |
| B13 | 0.025 KA relative to UGCAUGU |
| B14 | 0.0391 KA relative to UGCAUGU |
| B15 | 0.0138 KA relative to UGCAUGU |
| B16 | 0.00157 KA relative to UGCAUGU |
| B17 | 0.00915 KA relative to UGCAUGU |
| B18 | 0.0202 KA relative to UGCAUGU |
| B19 | 0.0174 KA relative to UGCAUGU |
| B20 | 0.0192 KA relative to UGCAUGU |
| B21 | 0.0337 KA relative to UGCAUGU |
| B22 | 0.0337 KA relative to UGCAUGU |
| B23 | 0.0183 KA relative to UGCAUGU |
| B24 | 0.0227 KA relative to UGCAUGU |
